We go through twelve molecules from PubChem BioAssay (NCI).

Where “and” joins values, the source holds several entries; their conditions need not be identical. Identical values can stand only once. Compounds without any hit were thinned out: in the full panel of roughly 83,000, 20% have a hit.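 For each line, cells grew in 96-well plates with the test compound present at a single concentration for 48 hours.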 A number with no mark means an inactive call. Calls of active or inactive are those of the source. The calls were made as follows: active = growth percent below 10; inactive = the rest.

Common to all, as to test: NCI-60 one-dose screen, 48 h (100 = growth as untreated, 0 = no growth, -100 = all killed)
Holding throughout (conditions): 10 µM unless noted

Assay [1] relates to SK-MEL-2 melanoma.
For assay [2], the system named is EKVX NSCLC.
Assay [3] deals with SN12C renal.
Assay [4] deals with UO-31 renal.
For assay [5], the system named is TK-10 renal.
The subject of assay [6] is ACHN renal.
In assay [7] the test system is CAKI-1 renal.
Assay [8] concerns A498 renal.
Assay [9] concerns HL-60(TB) leukemia.
Assay [10] deals with CCRF-CEM leukemia.

For the molecule `O=C(NC1=NCC[Se]1)c1ccccc1O`, the growth is 83% in assay [1]; 73% in assay [2]; 68.4% in assay [3]; 17.8% in [4]; 56.7% in assay [5]; 79.8% in assay [6]. In addition, the growth is 50.8% in [7], 88.5% in assay [8], 58.8% in assay [9] and 21.8% in [10].

With `O=C(NCCCN1CC1)Nc1cccc2ccccc12`, the growth in [1] was 97.1% and 97.9%; in assay [2] it was 109% and 103%; in assay [3] it was 94.4% and 97.5%; in assay [4], 97.7% and 83.7%; in assay [5], 103% and 93.3%; in assay [7] it was 95.8% and 85.1%. In addition, the growth in assay [8] was 124% and 86.9%; in assay [9], 107%; in [10], 108% and 86.3%.

`CCCCCCCCCCCCCCCCCC1OCC(COC(=O)O[C@@H](C(=O)O[C@H]2C[C@@]3(O)[C@@H](OC(=O)c4ccccc4)[C@@H]4[C@]5(OC(C)=O)CO[C@@H]5C[C@H](O)[C@@]4(C)C(=O)[C@H](OC(C)=O)C(=C2C)C3(C)C)[C@@H](NC(=O)c2ccccc2)c2ccccc2)O1` (some centres not stated): the growth in [1] was 59.5%; in [2], 77.5%; in [3], 44.8%; in assay [4], 107%; in assay [5], 102%; in [7] it was 82.8%. In addition, the growth in [8] was 46%; in assay [9], 4.84% (active); in assay [10], 18.5%.

As to `O=CC1(c2ccccc2)CCN(Cc2ccccc2)CC1`, the growth was 117% in assay [1]; 101% in assay [2]; 107% in assay [3]; 83.9% in [4]; 115% in assay [5]; 112% in assay [6]. For the same molecule, the results for the growth in assay [7], in assay [9] and in [10] were 97.9%, 97.8% and 102%, respectively.

In the case of `CCCC(C)SP(=S)(SC(C)CCC)SC(C)CCC` (configuration not stated), the growth in assay [1] was 107%; in [2], 96.7%; in [3], 108%; in assay [4], 93%; in [5] it was 104%; in assay [7], 104%. For the same molecule, the growth in assay [8] is 113%; in [9], 106%; in assay [10], 103%.

As for `Cc1ccc(S(=O)(=O)n2cc([C@@]3(O)C[C@H](CSC#N)OC3=O)c3ccccc32)cc1`, the growth in [1] was 61%; in assay [2], 102%; in [3], 60.7%; in assay [4] it was 56.2%; in assay [5], 64.2%; in assay [6], 63%. For the same molecule, the growth in [7] was 66.8%; in [8], 97.1%; in [9], 80.1%; in assay [10], 31.7%.

Take `CC(=O)OC1CC2(O)C(CCC3(C)C(c4ccc(=O)oc4)CCC32O)C2(C)CCC(OC3OC(CO)C(O)C(O)C3O)C=C12` (configuration not stated): the growth in assay [1] was -23.2% (active); in assay [2], -89.1% (active); in [3], -6.05% (active); in assay [4] it was -80.8% (active); in [5] it was -92.3% (active); in assay [6], -79.8% (active). The growth in assay [7] is -93.5% (active); in [8], -33.8% (active); in [9], -46.1% (active); in [10], -25.1% (active).

`CC1=CC(=Nc2ccc(N(CCCl)CCCl)cc2)C=C(C)C1=O`: the growth in assay [1] is -8.46% (active); in assay [2], 70.6%; in [3], 20.4%; in [4], -13.7% (active); in assay [5] it was 9.98% (active); in assay [7], -44.9% (active). Moreover, the figures for the growth in [8], in assay [9] and in [10] were 69.8%, -7.43% (active) and -6.58% (active), respectively.

For `CCN1C(=O)NC(=O)C(C)(N2C(=O)c3c(F)c(F)c(F)c(F)c3C2=O)C1=O` (configuration not stated), the growth in [1] is 16.8%; in assay [2] it was 104%; in assay [3], 33.6%; in assay [4], 25.1%; in assay [5], 34.5%; in assay [6] it was -57.7% (active). Also, the growth in [7] was -46.7% (active); in assay [8] it was 99.2%; in [9], -70.3% (active); in assay [10], 19.5%.

Consider `O=C(CBr)OCCOC(=O)CBr`, for which the growth in [1] was 103%; in assay [2], 101%; in assay [3], 58%; in assay [4], -92.4% (active); in [5], 130%; in [7], 33.5%. Also, the growth in assay [8] was 150%; in [9], 42.4%; in assay [10] it was -15.5% (active).

Turning to `C#COc1cccc(Nc2ncnc3cc(NC(=O)CF)ccc23)c1`, the growth in assay [1] is 21.6% [6.25 µM]; in [2], 67.8% [6.25 µM]; in [3], 54.7% [6.25 µM]; in assay [4], 60.9% [6.25 µM]; in [5] it was 60.7% [6.25 µM]; in [7], 45.5% [6.25 µM]. For the same molecule, the growth in assay [8] is 75.3% [6.25 µM]; in [9], 54.5% [6.25 µM]; in [10], -7.49% [6.25 µM] (active).

Take `C=CC[PH+](c1ccccc1)c1ccccc1.C=CC[PH+](c1ccccc1)c1ccccc1.[Pt+2].[S-]c1ncccn1.[S-]c1ncccn1`: the growth in [1] was 75%; in [2], 2.19% (active); in assay [3], 40.3%; in assay [4], -94.5% (active); in assay [5] it was -3.54% (active); in [7], 5.27% (active). Also, the growth in [8] was 103%; in assay [9], -5.51% (active); in assay [10], 6.99% (active).
